Measurements reported in PubChem BioAssay.
A number with no mark means an inactive call. The source made the active and inactive calls.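 How the source made its calls: active means normalized viability below 100% at a tested concentration; inactive means the rest.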

Assay: ovarian cancer cell viability with rucaparib, profiling panel, oncology-focused library, rucaparib conditional (AID 1508598)
Settings: patient-derived ovarian cancer cells, CellTiter-Glo viability, 144 h; at 0.313 µM; OCI-C5x cells; without rucaparib; active compounds read low

SMILES	viability
O=c1[nH]c(=O)n([C@@H]2C[C@H](O)[C@@H](CO)O2)cc1F	114%
COc1cccc2c1C(=O)c1c(O)c3c(c(O)c1C2=O)C[C@@](O)(C(C)=O)C[C@H]3O[C@H]1C[C@H](N)[C@H](O)[C@H](C)O1	5.28% (active)
C[C@]12CC[C@H]3c4ccc(O)cc4CC[C@H]3[C@@H]1CC[C@H]2O	118%
CC1=C(/C=C/C(C)=C\C=C\C(C)=C/C(=O)O)C(C)(C)CCC1	106%
CC(C)CC(CC(=O)NO)C(=O)N[C@@H](Cc1ccc2ccccc2c1)C(=O)N[C@@H](C)C(=O)NCCN (stereo not given in full)	114%
COc1cccc2c1C(=O)c1c(O)c3c(c(O)c1C2=O)C[C@@](O)(C(=O)CO)C[C@H]3O[C@H]1C[C@H](N)[C@@H](O)[C@H](C)O1	43.3% (active)
COc1ccc(C2=N[C@H](c3ccc(Cl)cc3)[C@@H](c3ccc(Cl)cc3)N2C(=O)N2CCNC(=O)C2)c(OC(C)C)c1	107%
CO[C@H]1C[C@H]2CC[C@@H](C)[C@@](O)(O2)C(=O)C(=O)N2CCCC[C@H]2C(=O)O[C@H]([C@H](C)C[C@@H]2CC[C@H](OC(=O)C(C)(CO)CO)[C@H](OC)C2)CC(=O)[C@H](C)/C=C(\C)[C@@H](O)[C@@H](OC)C(=O)[C@H](C)C[C@H](C)/C=C/C=C/C=C/1C	87.6% (active)
O=C(O)c1cc(I)ccc1NC(=O)[C@H](Cc1ccccc1)NCc1ccccc1	111%
Nc1ncn([C@@H]2O[C@H](CO)[C@@H](O)[C@@H]2O)c(=O)n1	124%
